# In PubChem BioAssay (EPA / NIEHS):
# Several values for one entry are separate records, joined by “and”; a condition that tells them apart may be missing. Identical values can stand only once. Some compounds were tested as several samples or in several runs, with calls that do not always agree. Activity calls are given as the source filed them. Rule for the calls: active = hit-call score of the fitted dose curve at least 0.9, where 1 is the maximum; inactive = score below 0.9.
# Read-out: Collagen III, COL3A1 (gene 1281)
# Test: BSK_hDFCGF_CollagenIII: BioMAP Diversity Plus: hDFCGF Assay for Collagen III Biomarker Activity (AID 2283056)
# Conditions: primary human foreskin fibroblasts; actives raise or lower the signal
# Protocol: BSK_hDFCGF is a cell-based, multiplexed-readout assay that uses foreskin fibroblast, a human skin primary cell, with measurements taken at 24 hours after chemical dosing in a 96-well plate.BSK_hDFCGF_CollagenIII is an assay component measured in the BSK_hDFCGF assay. It measures Collagen antibody related to regulation of gene expression using ELISA technology.Data from the assay component BSK_hDFCGF_CollagenIII was analyzed into 1 assay endpoint. This assay endpoint, BSK_hDFCGF_CollagenIII, was analyzed with bidirectional fitting relative to DMSO as the negative control and baseline of activity. Using a type of binding reporter, gain or loss-of-signal activity can be used to understand changes in the signaling as they relate to the gene COL3A1. Furthermore, this assay endpoint can be referred to as a primary readout, because this assay has produced multiple assay endpoints where this one serves a signaling function. To generalize the intended target to other relatable targets, this assay endpoint is annotated to the cell adhesion molecules intended target family, where the subfamily is collagen.
# The levels of cell surface (or secreted, indicated by the prefix "s") biomarker endpoints were measured by ELISA. Overt cytotoxicity to cells in confluent adherent cultures (all systems other than the BT system) was assessed by measuring total protein levels using sulforhodamine B (SRB) staining in parallel cultures at the time of biomarker measurements, indicated as SRB endpoints. For proliferation assays for adherent cell types, individual cell types are cultured at sub-confluence and relative cell numbers quantified by SRB staining at time points optimized for each system (48 h: 3C and CASM3C systems; 72 h: BT and HDF3CGF systems; 96 h: SAg system). SRB was performed by staining cells with 0.1% SRB after fixation with 10% TCA and reading wells at 560 nm.Viability and proliferation of PBMC (T cells) was quantified by Alamar Blue reduction for the SAg and BT systems. For PBMC viability (referred to as PBMC Cytotoxicity within the assay endpoint names), cells were plated (75,000/well in a 96-well plate) and then chemical samples added for 1 h before addition of activators, SEB and TSST-1 (20 ng/mL final concentration each). Cells were incubated for 90 h. Then, Alamar Blue (20 uL/well) (Invitrogen, Cat DAL1100) was added for 6 h, and the plates were read with a fluorescence microplate reader at 546/580 nm (excitation/emission). For PBMC proliferation, cells were plated and activated as above but incubated for only 16 h prior to addition of Alamar Blue. Plates were read after 6 h.
Structure (SMILES),AC50,outcome
CCCCCCCCCC(=O)OCC,31.5 µM (active),–
O=C(O)C(F)(F)OC(F)(F)C(F)(F)OC(F)(F)C(F)(F)C(F)(F)C(F)(F)F,22.3 µM (active) and 29.2 µM (active),–
COC(=O)c1ccc(C(=O)OC)cc1,–,inactive
CCCCOCCOCCO,–,inactive
CCOC(=O)CCCCCCCCC(=O)OCC,–,inactive
O=C(O)C(F)(F)C(F)(F)C(F)(F)C(F)(F)C(F)(F)C(F)(F)C(F)(F)C(F)F,10.7 µM (active),inactive
CC(C)(C)c1cccc(O)c1,–,inactive
C=C1CC/C=C(\C)CC[C@@H]2[C@@H]1CC2(C)C,13.5 µM (active),–
CCn1cc(C(=O)O)c(=O)c2ccc(C)nc21,–,inactive
OCCN1CCOCC1,–,inactive
CC=CC(=O)C1=C(C)C=CCC1(C)C,–,inactive
CCCCN(CCO)CCO,–,inactive
CCC(=O)OCC=Cc1ccccc1,–,inactive
CCCO[Si](OCCC)(OCCC)OCCC,–,inactive
CC(C)CCCC(C)(C)O,–,inactive
O=C1OC2(c3ccc(O)cc3Oc3cc(O)ccc32)c2ccccc21,–,inactive
CCCCCCCCCCCCS,7.78 µM (active),–
Nc1ccc(N)c([N+](=O)[O-])c1,–,inactive
C#C[C@]1(O)CC[C@H]2[C@@H]3CCc4cc(O)ccc4[C@H]3CC[C@@]21C,–,inactive
O=C(c1ccc(OCCN2CCCCC2)cc1)c1c(-c2ccc(O)cc2)sc2cc(O)ccc12,14.8 µM (active),–

Structure (SMILES),AC50,outcome
C=C(F)C(=O)OC(C(F)(F)F)C(F)(F)F,–,inactive
CC(=O)CCC=C(C)CCC=C(C)C,–,inactive
CC(=O)OC(C)(C)C1CC=C(C)CC1 (stereo not given),–,inactive
C[C@]12CC[C@@H]3c4ccc(O)cc4CC[C@H]3[C@@H]1CC[C@@H]2O,20 µM (active),–
CC(=O)OCC=C(C)CCC=C(C)CCC=C(C)C,4.49 µM (active),–
c1ccc(Sc2ccccc2)cc1,29.9 µM (active),–
CCOC(=O)C=Cc1ccccc1,–,inactive
c1ccc2c(c1)-c1ccc3ccc4cccc5cc-2c1c3c45,–,inactive
c1ccc(OCCOc2ccccc2)cc1,–,inactive
CC(=O)c1ccc(C)cc1,–,inactive
O=S1(=O)CC(Cl)(Cl)C(Cl)(Cl)C1,1.35 µM (active),–
C=C(C)C(=O)OCCC(F)(F)C(F)(F)C(F)(F)C(F)(F)C(F)(F)C(F)(F)C(F)(F)C(F)(F)F,–,inactive
CC1(C)[C@H](C=C(Cl)Cl)[C@H]1C(=O)OCc1cccc(Oc2ccccc2)c1,–,inactive
COc1ccccc1NC(=O)CC(C)=O,–,inactive
CC(C)(CO)CO,–,inactive
C=CC(=O)OCC(CO)(COC(=O)C=C)COC(=O)C=C,0.016 µM (active),–
CC(C)Cc1ccc(C(C)C(=O)O)cc1 (stereo not given),3.33 µM (active),–
NC(=O)c1c(Cl)cccc1Cl,–,inactive
O=S(=O)(O)C(F)(F)C(F)(F)OC(F)(F)C(F)(F)F,–,inactive
